Source: PubChem BioAssay (National Center for Advancing Translational Sciences (NCATS))
In the library only some 1.7% were active in any assay of this set; here they are far more common.
GLP-1R agonist: agonists of human GLP-1 receptor; P43220; HEK293 GLP-1R CRE-luciferase, luminescence, 4-6 h; cells express a hypersensitive GLP-1R form; Potency, µM (top dose mostly 45.6 µM), inactives show at the top dose activation, actives largely listed as activators; actives 0.007% (n = 380,000); note: % of control where 0% means no effect
Target sequence (P43220 whole entry, looked up): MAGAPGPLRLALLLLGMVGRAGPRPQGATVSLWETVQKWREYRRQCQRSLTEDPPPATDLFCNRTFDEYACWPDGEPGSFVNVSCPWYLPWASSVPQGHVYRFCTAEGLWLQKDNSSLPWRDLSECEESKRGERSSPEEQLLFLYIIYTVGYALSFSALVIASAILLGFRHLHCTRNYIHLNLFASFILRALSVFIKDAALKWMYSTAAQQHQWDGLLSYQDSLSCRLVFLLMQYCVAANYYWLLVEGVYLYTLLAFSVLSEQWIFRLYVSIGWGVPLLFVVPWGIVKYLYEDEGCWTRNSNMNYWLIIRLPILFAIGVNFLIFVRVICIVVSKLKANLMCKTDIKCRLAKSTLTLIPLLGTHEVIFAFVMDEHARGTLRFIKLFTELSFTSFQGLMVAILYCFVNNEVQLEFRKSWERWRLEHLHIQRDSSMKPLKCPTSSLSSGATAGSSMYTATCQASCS
RGS4 inh: inhibitors of human regulator of G protein signaling 4; P49798; Transcreener GDP fluorescence polarization, RGS4-accelerated GTP hydrolysis; Potency, µM (doses to about 114 µM), for inactives: at the highest dose activity change, negative = inhibition, most hits filed as inhibitors; actives 0.039% (n = 390,000); note: % is set by controls: 0 for no effect and ±100 for the full control effect; nearly all actives have a fitted effect of over 75% in size
Target sequence (P49798 whole entry, looked up): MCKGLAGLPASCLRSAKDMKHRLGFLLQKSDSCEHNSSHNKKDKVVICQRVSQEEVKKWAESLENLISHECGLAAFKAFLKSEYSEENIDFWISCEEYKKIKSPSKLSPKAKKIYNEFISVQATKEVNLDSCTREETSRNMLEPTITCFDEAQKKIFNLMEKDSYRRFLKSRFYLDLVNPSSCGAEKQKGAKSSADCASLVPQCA
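MLSMR compounds (23 nl, pin-transferred) preincubated 10 min at room temperature with a 500nM (2x) first reagent, then RGS4 at 900nM (2x) plus Transcreener GDP mix added; fluorescence polarization (620/688 nm) read before and after 90 min at 30 °C.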
PTHR1 ag: agonists of human PTHR1 parathyroid hormone receptor; actives 0.075% (n = 410,000); Potency, µM (series often up to 115 µM), without a hit: at the top dose activation, usual class: activators; HEK293 GP2 PTHR1 cells, GloSensor cAMP luminescence, 1 h; AID 743266; note: nearly all actives have a fitted effect of over 55% in size
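HEK-293-derived GP2 cells expressing PTHR1 and a GloSensor cAMP reporter, 3,000/well, plated overnight, given luciferin plus IBMX (each 0.5 mM as added) for 1 h at 37 °C, then compound for 1 h at 37 °C. Luminescence was read after 15 min at room temperature.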
GLP-1R inv ag: GLP-1 receptor (human) inverse agonism. HEK293 GLP-1R CRE-luciferase, luminescence, 24 h; GLP-1R form is constitutively active. Potency, µM (doses to about 38.3 µM), without a hit: at the top dose activity change, negative = inhibition, usual class: inhibitors. P43220. actives 1.6% (n = 410,000); note: % is set by controls: 0 for no effect and ±100 for the full control effect; nearly all actives have a fitted effect of over 55% in size
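Readout was luciferase luminescence, measured 12 min after detection reagent at room temperature. Beforehand, GLP-1R reporter HEK293 cells had sat 12 h, then received compounds for 24 hr at 37 deg C.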
HEK293 tox: cytotoxicity counter-screen for GLP-1 receptor inverse agonists; HEK293 cAMP-luciferase reporter cells, luminescence, 24 h; Potency, µM (highest dose often 38.3 µM), for the others: at the highest dose activity change, negative = inhibition, usual class: inhibitors; actives 0.13% (n = 410,000);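 note: loss of luciferase light is scored as toxicity; % is set by controls: 0 for no effect and ±100 for the full control effect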
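Cells in DMEM/10% Nu serum/1% pen-strep, 1536-well format. Pre-incubated 12 h, dosed with 23 nL compound, incubated a further 24 h. Luciferase detection, 12 min at room temp, luminescence.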
Active calls of the source: *; i = inactive; ? = inconclusive; . = no result shown; ! = not active in a repeat; [ ] = dose if it differs, or a comment. Calls come from the whole dose curve; as a rule, active = well fitted curve in the direction sought with a large enough effect; inconclusive = small, poorly fitted or top-dose-only effect, or another doubt; inactive = no such curve, though single readings can be large; an effect the other way counts as inactive or inconclusive. Potency is the fitted concentration of half-maximal effect.

SMILES	GLP-1R agonist	RGS4 inh	PTHR1 ag	GLP-1R inv ag	HEK293 tox
CCCCn1c(N)c(N(CCOC)C(=O)CSCc2ccc(Cl)c(Cl)c2)c(=O)[nH]c1=O	-0.5%	17.3%	-18.2%	-17.4%	6.4%
NC(N)=NCCCC(N)C(=O)O (stereo not given)	-3.8%	.	.	.	.
CN(Cc1cccc(F)c1)C(=O)c1cccc(S(=O)(=O)N2CCN(Cc3ccccc3)CC2)c1	-3.1%	1.9%	-31.4%	?	0.0%
N#CCSc1nc2c(c(=O)n1Cc1ccco1)C1(CCCC1)Cc1ccccc1-2	7.4%	-36.7%	-55.0%[57.5 µM]	5.62µM*	-11.7%
Cc1ccnc(NC(=O)c2cc3ccccc3o2)c1	-21.8%	-3.3%	-12.0%	5.62µM*	5.8%
COc1cccc(NC(=O)Nc2ccncc2)c1	2.0%	-13.5%[11.4 µM]	i	-4.0%	5.7%
COc1ccc(-n2c(-c3ccccc3F)nc3c(cnn3-c3ccc(C)cc3)c2=O)cc1	.	3.0%	i	7.08µM*	2.2%
CN(C)CCCNC(=O)c1ccccn1	-4.2%	24.5%	i	6.5%	-2.8%
O=C(NCC1CCCO1)c1nn2c(C(F)(F)F)cc(-c3cc(Br)cs3)nc2c1Br (stereo not given)	8.6%	-20.9%	i	2.7%	15.4%
Cc1cccc(C2=NN(c3ccccc3)[C@@H](C(=O)N3CCOC3=O)[C@@H]2c2ccc(F)cc2)c1	1.1%	2.6%	-8.6%	12.6µM*	124.8%
OCC[C@@H]1C[C@H](O)[C@@H](O)[C@@]2(CCCc3ccccc3O2)O1	-0.5%	6.2%	i	6.5%	-15.6%
CCC(C)(C)C1CCC2(CC1)NC(=O)N(CC(=O)N(C)Cc1ccc(OC(F)F)cc1)C2=O (stereo not given)	14.2%	-1.7%	-25.7%	1.41µM*	-11.1%
COc1ccc(-c2nc3c4ccccc4n(CC(=O)N4CCN(c5ccccc5F)CC4)c(=O)n3n2)cc1	.	38.0%	-14.9%	16.2%	1.8%
O=C(c1ccc(-c2nc3ccccc3s2)s1)N1CCOCC1	-5.1%	0.9%	-28.9%	1.26µM*	0.6%
Cc1ccccc1NS(=O)(=O)c1ccc2[nH]cc(C(=O)NC3CCCCC3)c(=O)c2c1	.	9.0%	-3.1%	10µM*	-22.5%
CCc1sc(C(=O)N(CCCOC)c2c(N)n(CC(C)C)c(=O)[nH]c2=O)cc1C	-12.8%	2.6%	i	16.7%	12.2%
COc1ccc(NC(=O)C[C@@H]2C(=O)N(c3ccc(OC)cc3)CC2(C)C)cc1	-6.6%	.	-22.4%	-3.1%	-2.9%
O=C(Nc1ccc(Oc2cccnc2)cc1)c1ccc([N+](=O)[O-])cc1	3.9%	-25.5%	-11.5%	-10.7%	15.5%
CCOc1ccccc1CNC(=O)c1oc2c(c1C)-c1nn(Cc3cccc(Cl)c3)cc1CC2	.	12.0%	i	?	-4.9%
CN(CC(=O)NC(=O)NCc1ccccc1)Cc1cccc(Cl)c1Cl	0.0%	?	i	10µM*	-23.5%
CC(C)(C)OC(=O)N(CCc1ccccc1)Cc1ccccc1OCc1cccc(NC(=O)C2CCCC2)c1	-3.4%	2.1%	7.0%	2.82µM*	3.8%
COc1ccc(Nc2sc(C(=O)c3ccc(Cl)cc3)c(N)c2C(=O)Nc2ccccc2OC)cc1	3.2%	-36.4%	-39.7%	-28.8%	-31.5%
Clc1cccc(-n2ncc3c(NC4CCCCCC4)ncnc32)c1	.	11.9%	-36.6%	10µM*	-31.5%
CCCCCn1c(=N)n(CC(O)COc2cccc(C)c2)c2ccccc21 (stereo not given)	.	0.5%	-51.5%	11.2µM*	?
Cc1cccc(C)c1NC(=O)CN1CCN(C(=O)c2ccc(OCc3cn4ccccc4n3)cc2)CC1	13.4%	10.2%	-1.0%	41.7%	-3.4%
SMILES	GLP-1R agonist	RGS4 inh	PTHR1 ag	GLP-1R inv ag	HEK293 tox
COc1ccc(C(=O)c2c(C)c3ccccc3n2CC(O)CNC(C)C)cc1 (stereo not given)	-2.2%	13.5%	?	2.24µM*	8.91µM*
COc1ccc(N(CC(=O)NCCc2cccc(C)c2)S(=O)(=O)c2c(C)nn(C)c2C)cc1	0.1%	-3.8%	i	-2.0%	-12.2%
CC1(C)Cc2c(cnn2-c2ccccc2)C(=O)/C1=N\NC(=O)c1ccccc1O	-12.1%	-16.8%	-26.6%[57.5 µM]	11.2µM*	-26.6%
CC1=NN(C(=O)CSCc2ccccc2)C(O)(c2ccc(F)cc2)C1 (stereo not given)	13.6%	17.5%	-9.5%	7.94µM*	-3.9%
CCOc1ccc(/C=N/NC(=O)Cc2csc(Nc3cccc(C(F)(F)F)c3)n2)cc1	-19.9%	-1.0%	-20.7%[57.5 µM]	2.24µM*	-28.6%
Cc1ccc(Nc2nnc(SCC(=O)Nc3cccc(S(=O)(=O)N4CCCCC4)c3)s2)cc1	-2.3%	3.8%	i	?	-10.4%
CN(C)c1ccc(-c2nc3ccccc3c(=O)[nH]2)cc1	-8.6%	15.6%	-24.7%	8.91µM*	7.9%
Cc1ccccc1C(=O)N1CCC(C(=O)Nc2nccs2)CC1	3.2%	3.8%	i	-10.0%	-16.5%
CC(O)CNc1nc2sc3c(c2c(=O)n1CCc1ccccc1)CCCCC3 (stereo not given)	19.9%	-1.7%	-47.0%	4.47µM*	?
CCOC(=O)c1ccc(NC(=O)Nc2ccc(F)cc2)cc1	-5.9%	-13.3%	-23.8%	4.47µM*	?
CCc1ccccc1NC(=O)Cn1nnc(C(=O)Nc2ccc(C)c(F)c2)c1N	.	17.8%	i	-7.2%	8.6%
O=S(=O)(O)c1cccc2c(N=Nc3ccc(O)c4ncccc34)cccc12	-0.9%	-5.9%	i	-22.3%	11.2µM*
O=C(CSCc1ccco1)N1CCc2ccccc21	19.2%	-15.8%	-20.1%	?	-17.7%
Cc1ccc(NC(=O)N2CCc3cc(S(=O)(=O)N4CCC(C)CC4)ccc32)cc1F	.	23.3%	19.6%	14.1%	9.5%
Cc1ccccc1NC(=O)c1ccc2ccccc2c1	-0.5%	8.3%	-32.9%	?	4.3%
Oc1c(Cl)cc(CN2CCOCC2)c2cccnc12	-2.8%	-33.0%	-0.9%	?	?
CCOCCCNC(=O)Nc1cc(C(=O)NCc2ccc(C(C)C)cc2)ccc1N1CCCC1	.	6.9%	-39.0%	?	-12.9%
Cn1cc(Cl)c(/C(N)=N/OC(=O)c2ccccc2C(F)(F)F)n1	10.8%	24.5%	-6.5%	-16.8%	0.0%
CCCSc1ncc(Cl)c(C(=O)N(Cc2ccc(N(C)C)cc2)C2CCS(=O)(=O)C2)n1 (stereo not given)	.	29.2%	20.7%	8.1%	1.6%
Cc1ccc(C(=O)Nc2c(-c3ccccc3)nc3ccccn23)cc1C	0.6%	13.5%	-1.1%	?	-15.4%
COc1ccc(-c2csc(NC(=O)c3ccccc3NS(=O)(=O)c3ccc(C)cc3)n2)cc1	-30.4%	3.2%	-95.9%	4.47µM*	5.4%
